# High-throughput results as filed in PubChem BioAssay.
# Sm TGR inh = inhibitors of Schistosoma mansoni thioredoxin glutathione reductase; 360,000 tested, 3% active; Potency, µM (highest dose often 114 µM), for the others: at the highest dose activity change, negative = inhibition, usual class: inhibitors; Q962Y6; purified TGR, DTNB reduction, TNB absorbance 405 nm; note: potency is the fitted concentration of half-maximal effect; % is set by controls: 0 for no effect and ±100 for the full control effect; nearly all actives have a fitted effect of over 60% in size
#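 Kinetic colorimetric format: TGR-catalysed, NADPH-driven DTNB reduction monitored via TNB absorbance. Enzyme dispensed at 20 nM; compound exposure 15 min at room temperature before reaction start.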
# Cycloheximide cs = affects cycloheximide protein synthesis inhibition readout, counter-screen. max response, %. 300,000 tested, 12% active. AID 2314. cell reporter, cycloheximide protein synthesis inhibition counterscreen; in the data active = max response mostly above about 13%, no sharp cut-off; inactive = mostly below about 14%; note: read at 38.3 µM for the half of the compounds with a filed dose; 0% is about no effect
# NS1 function inh = influenza NS1 inhibition; Potency, µM (doses to about 46.1 µM), for inactives: at the highest dose activity, positive = more growth; 270,000 tested, 0.4% active; AID 2326; calls by dose curve; note: potency is the fitted concentration of half-maximal effect; actives are rising curves; nearly all actives have a fitted effect of over 50% in size
#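 OD600 was taken as the measure of yeast growth restored by compound in an NS1-expressing S. cerevisiae strain. Cells had been washed out of glucose medium and diluted 1:100 into galactose -URA medium, pH 6.0.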
# Pf growth 96h = inhibits malaria parasite growth, 96 h. P. falciparum luciferase reporter growth, 96 h. Potency, µM (top dose mostly 28.7 µM), for inactives: top-dose activity change, negative = inhibition, actives largely listed as inhibitors. 320,000 tested, 6.9% active. AID 504834; note: potency is the fitted concentration of half-maximal effect; % is set by controls: 0 for no effect and ±100 for the full control effect
#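 Cell-based qHTS: luciferase-tagged P. falciparum in erythrocytes (2% hematocrit, 0.05% parasitemia final) incubated with compounds for 96 hours, 37 C, 5% CO2; luciferase detection reagent then added and luminescence measured.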
# Pf growth 48h = inhibits P. falciparum growth in the first generation, 48 h | Potency, µM (top dose mostly 28.7 µM), for inactives: at the top dose activity change, negative = inhibition, usual class: inhibitors | P. falciparum luciferase growth in erythrocytes, 48 h | AID 504832 | 310,000 tested, 5.9% active; note: potency is the fitted concentration of half-maximal effect; % is set by controls: 0 for no effect and ±100 for the full control effect
#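 Luminescence readout; reporter = integrated firefly luciferase in P. falciparum. RBC culture at 2% hematocrit, 0.1% parasitemia final, 37 C/5% CO2; decreased signal taken as growth inhibition.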
# Shiga inhibitor = inhibitors of Shiga toxin in Vero cells | Vero cells, Shiga toxin protein synthesis inhibition reporter | inhibition, % at 38.7 µM | 290,000 tested, 9.2% active | AID 2315; in the data active = inhibition mostly above about 28%, no sharp cut-off; inactive = mostly below about 43%; note: 0% is about no effect
# * = called active by the depositor; ? = inconclusive; / = no result shown; [ ] = another dose, or the depositor's remark. Compounds with a hit are over-represented: about 21% of the library has one in this group of screens. Unless noted, calls come from the whole dose curve; as a rule, active = well fitted curve in the direction sought with a large enough effect; inconclusive = small, poorly fitted or top-dose-only effect, or another doubt; inactive = no such curve, though single readings can be large; an effect the other way counts as inactive or inconclusive.
SMILES,Sm TGR inh,Cycloheximide cs,NS1 function inh,Pf growth 96h,Pf growth 48h,Shiga inhibitor
[O-]/C(=C(\C(=S)Nc1ccc(SC(F)F)cc1)[n+]1cccc(CO)c1)c1ccc(Cl)s1,-11%,12,/,?,-16%,-5
Cc1cccn2c1nc(=S)n2C(=O)c1ccco1,-3%,43*,7%,23%,57%,82*
CCOC(=O)C1CCN(C(=O)C2CCN(C3=NS(=O)(=O)C(c4ccc(C)c(C)c4)=C3C)CC2)CC1,11%,/,/,/,/,/
O=C(C1=C(O)C(=O)N(CCc2ccccc2)C1c1cccnc1)c1ccco1 (configuration not stated),-24%,-2,-14%,-5%,6.6µM*,3
COc1ccc2[nH]c3c4c(ccc3c2c1)C(=O)C=CC4=O,0.71µM*,38*,-26%,?,?,89*
CN(C1=C(NC(=O)c2ccccc2)C(=O)c2ccccc2C1=O)C1CCS(=O)(=O)C1 (configuration not stated),?,39*,8%,5.2µM*,4.7µM*,75*
O=C(CSc1n[nH]c(=O)n1-c1cccnc1)N1CCOCC1,8%,20*,4%,43%,20%,4
Cc1ccc(CNC(=O)C2CCN(S(=O)(=O)c3cccs3)CC2)cc1,-4%,-2,-5%,-1%,11%,-1
CC(=O)Nc1ccc(S(=O)(=O)NCCC(=O)OCC(=O)c2cc(C)ccc2C)cc1,-1%,/,/,18%,-13%,/
O=C(NN=C1CCCCCC1)c1ccc2c(c1)OCO2,0%[57.1 µM],38*,-1%,28%,25%,38
O=C(O)c1cccc(-n2cnc3cccnc32)c1,1%,/,/,/,/,/
O=C(c1ccco1)N1CCN(S(=O)(=O)c2ccc3c(c2)CCN3C(=O)C2CCC2)CC1,-11%,-3,-9%,-6%,13µM*,0
O=C(CSc1ccc(Cl)cc1)Nc1ccc(N2CCN(c3ccccc3)CC2)c(F)c1,17%,-2,-16%,35%,41%,-10
COc1ccc(CCC(=O)NCc2nc3cccnc3n2Cc2ccc(OC)cc2)cc1,5%,/,/,/,/,/
O=C(NC1CCCN(Cc2ccc(Cl)cc2)C1)c1c(F)ccc(F)c1F (configuration not stated),-4%,-3,1%,4.7µM*,-12%,-10
Cc1ccc(C#CC[N+]2(CC#Cc3ccc(C)cc3)CCCCC2)cc1,-35%,-3,0%,?,0.59µM*,12
O=C(O)c1ccccc1-c1nnc2c(Cl)cc(C(F)(F)F)cn12,0%,-5,5%,21%,-1%,-6
Cc1ccc(NC(=O)c2c(C)nc3sc(C(=O)Nc4ccc(F)cc4)c(N)c3c2-c2ccc(C)o2)c(C)c1,-2%,/,/,/,/,/
Cc1[nH]c2ccccc2c1C(=O)CSc1cccc[n+]1[O-],-14%,-2,6%,?,-25%,-9
O=C(CSc1nnnn1Cc1ccccc1)Nc1ccc2c(c1)OCCO2,6%,23*,-9%,4%[5.75 µM],21%,65
COc1ccccc1N(CCN1C(=O)c2cccc3cccc(c23)C1=O)C(=O)c1ccncc1,/,-2,1%,8%,5%,13
NCCSC1CC(=O)N(Cc2ccc(F)cc2)C1=O (configuration not stated),7.9µM*,-2,/,?,-8%[5.75 µM],-1
CCn1ccnc1CN(C)Cc1nc(CCC(C)C)no1,-10%,23,0%,?,-13%,37
Cc1oc2ncn(C)c(=O)c2c1C(=O)Nc1ccccn1,3%,/,/,/,/,/
Cc1cc2[nH]c(=O)c(=O)[nH]c2cc1S(=O)(=O)NC1CCCCC1C (configuration not stated),-15%,-2,15%,4.7µM*,-1%,-4
CC1CCC2C(=O)N(c3ccc(NC4CCN(Cc5ccccc5)CC4)c([N+](=O)[O-])c3)C(=O)C2C1 (configuration not stated),3%,-1,/,18%,12µM*,20
CCOC(=O)c1nc(C)sc1-c1ccnn1S(=O)(=O)c1ccc(Cl)cc1Cl,-4%,29*,-4%,4%,8%,36
